Assay results: PubChem BioAssay AID1445 (SRMLSC, 2008)
In all, about 220,000 compounds went through this assay and about 910 (0.41%) were called active.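 How the source made its calls: active means primary inhibition above the hit cutoff, then over 50% inhibition at one or more dose response concentrations (cut at about 23% in these data, passing the limit was not always enough); inconclusive means conflicting primary data, or primary hits not chosen for dose response; inactive means low primary inhibition, or under 50% at every dose.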 Many of the other results were omitted from the sample, so actives are more common in it than they were. Potency and affinity values are given separately.

target: Aminopeptidase N (Plasmodium falciparum (isolate 3D7)) (UniProt O96935); experiment: malaria alanyl aminopeptidase activity blockers – biochemical, fluorogenic H-Leu-NHMec substrate, 1536-well (AID 1445); conditions: recombinant M1AAP, H-Leu-NHMec fluorogenic kinetic assay; at 30 µM, active compounds read high unless noted;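 further: plate controls were DMSO full reaction for no effect and no enzyme background for full effect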
Sequence (O96935 whole entry, looked up): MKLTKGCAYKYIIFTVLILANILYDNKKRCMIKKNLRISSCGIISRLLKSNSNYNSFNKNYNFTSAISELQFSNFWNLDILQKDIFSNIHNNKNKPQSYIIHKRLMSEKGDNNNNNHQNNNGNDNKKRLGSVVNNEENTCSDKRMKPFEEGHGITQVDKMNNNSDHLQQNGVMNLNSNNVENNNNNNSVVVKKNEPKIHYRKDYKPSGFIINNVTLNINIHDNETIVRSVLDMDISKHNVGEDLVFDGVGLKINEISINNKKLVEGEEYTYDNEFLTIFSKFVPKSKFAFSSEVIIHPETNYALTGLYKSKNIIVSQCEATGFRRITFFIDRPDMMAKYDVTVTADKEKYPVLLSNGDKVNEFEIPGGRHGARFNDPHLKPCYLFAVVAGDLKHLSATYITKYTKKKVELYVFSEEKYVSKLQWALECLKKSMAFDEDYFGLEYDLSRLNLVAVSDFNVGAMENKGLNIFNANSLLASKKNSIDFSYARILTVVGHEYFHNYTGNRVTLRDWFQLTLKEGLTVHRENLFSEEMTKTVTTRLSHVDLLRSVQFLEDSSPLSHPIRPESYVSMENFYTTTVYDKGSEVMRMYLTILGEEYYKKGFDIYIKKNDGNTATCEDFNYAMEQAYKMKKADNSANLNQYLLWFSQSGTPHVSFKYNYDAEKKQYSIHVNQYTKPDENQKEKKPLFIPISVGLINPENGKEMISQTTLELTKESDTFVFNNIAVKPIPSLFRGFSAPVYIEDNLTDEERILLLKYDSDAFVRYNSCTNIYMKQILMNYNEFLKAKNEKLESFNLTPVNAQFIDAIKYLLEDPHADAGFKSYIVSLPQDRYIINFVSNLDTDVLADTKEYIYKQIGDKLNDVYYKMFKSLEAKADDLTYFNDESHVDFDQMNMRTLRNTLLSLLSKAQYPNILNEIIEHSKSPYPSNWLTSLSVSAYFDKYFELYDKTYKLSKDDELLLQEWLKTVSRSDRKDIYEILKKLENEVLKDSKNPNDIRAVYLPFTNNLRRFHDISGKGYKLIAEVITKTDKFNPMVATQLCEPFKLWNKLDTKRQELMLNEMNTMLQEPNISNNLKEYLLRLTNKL

Row | Structure (SMILES) | inhibition
1 | O=C(Cc1csc(-c2ccccc2)n1)NCc1ccccc1F | 2.51% (inactive)
2 | CC(/C=C1\SC(=S)N(C(C(=O)O)C(C)C)C1=O)=C\c1ccccc1 (configuration not stated) | 14% (inactive)
3 | COc1ccc(C(=O)/C(=C\c2sccc2C)c2nc3ccccc3o2)cc1 | 2.1% (inactive)
4 | O=S(=O)(Nc1ncnc2sc3c(c12)CCC3)c1ccc(Cl)s1 | 20% (inactive)
5 | O=C(O)c1ccc(Nc2nc(-c3cccnc3)nc3ccccc23)cc1 | 10.8% (inactive)
6 | O=c1[nH]c2ccc(Br)cc2c(-c2ccccc2)c1N1CCOCC1 | 3.65% (inactive)
7 | CCN(CC)NC(=S)Nc1ccccc1 | -2.71% (inactive)
8 | Cc1cccc(N2C(N)=C(C#N)C(C#N)(C#N)C2c2ccccc2)c1 (configuration not stated) | 7.85% (inactive)
9 | CN(C1CCCCC1)S(=O)(=O)c1ccccc1 | -1.57% (inactive)
10 | Cc1ccc(C(C(=O)NC(C)(C)C)N(Cc2cccs2)C(=O)c2ccc3c(c2)OCCO3)cc1 (configuration not stated) | 9.95% (inactive)
11 | Cc1ccc(CSC2=Nc3ccccc3C3=NC(CCC(=O)NCc4ccco4)C(=O)N23)cc1 (configuration not stated) | 14.5% (inactive)
12 | C/C(CC(=O)N1CCCC1)=N\NC(=O)c1cc2ccccc2cc1O | 10.8% (inactive)
13 | CCOC(=O)NN1C(=O)c2ccccc2NC1(C)C | 13.7% (inactive)
14 | CCOC(=O)CSCc1nc(-c2ccc(Cl)cc2)oc1C | -0.93% (inactive)
15 | O=C(Cc1sc(Nc2ccccc2)nc1-c1ccccc1)NCc1ccccc1 | 7.32% (inactive)
16 | COc1ccc(C(=O)O/N=C(\N)Cc2ccc([N+](=O)[O-])cc2)c(OC)c1 | 5.06% (inactive)
17 | C=CCNc1ncnc2c1ncn2C1OC(CO)C(O)C1O (configuration not stated) | -2.12% (inactive)
18 | Cc1c(/C=N/NC(=O)c2cc(C(C)(C)C)[nH]n2)c2ccccc2n1C | 4.3% (inactive)
19 | CN(C)CCCN1C(=O)c2oc3ccccc3c(=O)c2C1c1cccs1 (configuration not stated) | 10.7% (inactive)
20 | N#Cc1c(NC(=O)Cn2c(=O)oc3ccccc32)oc(-c2ccccc2)c1-c1ccccc1 | 4.71% (inactive)
21 | COc1ccccc1NS(=O)(=O)c1cccc(N2CC(O)=C(c3ccccc3)C2=N)c1 | 9.55% (inactive)
22 | O=C(NCc1ccc2c(c1)OCO2)C1CCCN(S(=O)(=O)c2cccs2)C1 (configuration not stated) | 24.9% (active)
23 | O=C(COc1ccccc1/C=C1/NC(=O)NC1=O)Nc1ccccc1 | 16.8% (inactive)

Row | Structure (SMILES) | inhibition
24 | CCC(C)(C)C1CCc2c(sc(NC(=O)c3cccs3)c2C(N)=O)C1 (configuration not stated) | -0.66% (inactive)
25 | CC1=NN(c2ccccc2)C(=O)C1C(=O)c1ccccc1 (configuration not stated) | 14.1% (inactive)
26 | O=C(CSc1ncnc2scc(-c3ccccc3)c12)Nc1ccc(C(=O)O)cc1 | 7.21% (inactive)
27 | CCCS(=O)(=O)N1CCCC(C(=O)c2cccc(Cl)c2)C1 (configuration not stated) | 2.05% (inactive)
28 | CCc1nn(C(C)C(=O)NCCc2ccc(OC)c(OC)c2)c(=O)c2cc3occc3n12 (configuration not stated) | 10.4% (inactive)
29 | C=CCOC(=O)C1=C[C@@H](c2coc3ccccc3c2=O)C[C@@H](OCc2ccc(CO)cc2)O1 | 6.22% (inactive)
30 | Cc1ccccc1C(=O)NC1CCN(CC(=O)Nc2ccc3c(c2)OCO3)CC1 | 10.9% (inactive)
31 | CCCCCCC(=O)N(O)C1CC(=O)N(Cc2ccccc2)C1=O (configuration not stated) | 37.9% (active)
32 | O=C(Cn1nc2ccccc2n1)N/N=C/c1cc([N+](=O)[O-])ccc1O | 37.9% (inactive)
33 | Cc1ccc(CN2C(=O)N/C(=C/c3ccc(-c4ccc(C(=O)O)cc4)o3)C2=O)cc1 | 6.65% (inactive)
34 | CNCc1ccccc1Sc1ccc(OC)cc1 | -3.58% (inactive)
35 | C=CCN(C(=O)Cn1c(C(=O)OC)cc2oc(C)cc21)c1ccccc1 | 0.64% (inactive)
36 | COc1ccccc1C(=O)Nn1c(-c2cccs2)nc2ccccc2c1=O | 10.4% (inactive)
37 | COc1ccc(N2CCN(C(=O)COc3ncnc4ccccc34)CC2)cc1 | 0.28% (inactive)
38 | O=C(O)c1ccc(NS(=O)(=O)c2ccc3c(c2)OCCO3)cc1 | 7.45% (inactive)
39 | CCN(CC)CC(C)CNC(=O)CN1C(=O)CSc2ccc(S(=O)(=O)N3CCOCC3)cc21 (configuration not stated) | 8.54% (inactive)
40 | CC(C)C[C@H](NC(=O)c1nc[nH]c1C(=O)NC1CCN(C(=O)OC(C)(C)C)CC1)C(=O)OCc1ccccc1 | -9.66% (inactive)
41 | CCCNC(=O)c1ccc2c(=O)n3c(-c4ccc(C)cc4)csc3nc2c1 | 10% (inactive)
42 | CC(C)CC(C(=O)Nn1cnnc1)N1C(=O)c2ccccc2C1=O (configuration not stated) | 25.1% (active)
43 | O=C(Cn1cccc1C(=O)c1ccccc1)NCc1ccccn1 | 4.68% (inactive)
44 | CCCCc1nc(NCCN)c(C#N)c2c1CSC(C)(C)C2 | 2.56% (inactive)
45 | NS(=O)(=O)c1cccc(NC(=O)COC(=O)CC2CC3CCC2C3)c1 (configuration not stated) | -2.75% (inactive)
46 | CC(=O)Nc1ccc(S(=O)(=O)Nc2nc3ccccc3nc2Nc2ccc(S(N)(=O)=O)cc2)cc1 | 19.6% (inactive)

Row | Structure (SMILES) | inhibition
47 | O=c1c2ccccc2nc(-c2ccc(Cl)c(Cl)c2)n1O | 0.17% (inactive)
48 | CCc1cc(=O)oc2c(CN3CCCC3)c(O)c(Cl)cc12 | 18.3% (inactive)
49 | CCOc1cc(C(=O)N(C)Cc2cc3ccccc3[nH]c2=O)cc(OCC)c1OCC | 4.4% (inactive)
50 | CN(NS(=O)(=O)c1ccc(Cl)cc1)c1ncc(C(F)(F)F)cc1Cl | 3.99% (inactive)
51 | CN1CCc2c(OCc3ccc(F)cc3)cccc2C1=O | 3.15% (inactive)
52 | O=C(CN1CCCN(S(=O)(=O)c2ccc(F)cc2)CC1)Nc1ccccc1Br | 7.31% (inactive)
53 | COCCNc1nnc(SCC(=O)Nc2cc(-c3ccccc3)nn2-c2ccccc2)s1 | 8.39% (inactive)
54 | Cn1ncc(Br)c1C(=O)Nc1ccc(Br)cn1 | -3.07% (inactive)
55 | O=C1CC(c2ccco2)CC(O)=C1C=Nc1cc(Cl)ccc1Cl (configuration not stated) | 4.23% (inactive)
56 | C=CCOC(=O)c1cc(-c2ccc(/C=C3\C(=O)NC(=O)C(C#N)=C3C)o2)ccc1Cl | 46.9% (active)
57 | COC(=O)c1cc2c(ccn2-c2ccc(F)cc2)n1CC(=O)OC(C)C | 1.89% (inactive)
58 | COc1ccc(C(=O)NNC(=O)CSc2nnc(C)n2C)cc1 | 1% (inactive)
59 | Cc1cccc2cc(CN(CCN3CCOCC3)C(=O)NCc3ccccc3)c(=O)[nH]c12 | 11.1% (inactive)
60 | COc1cc(/C=C/C(=O)O)cc(S(=O)(=O)Nc2ccccc2Cl)c1OC | 5.83% (inactive)
61 | COc1ccc(-n2cnnc2SCC(=O)Nc2cc(S(=O)(=O)N3CCCCC3)ccc2C)cc1 | 3.33% (inactive)
62 | O=C(NCCc1ccccc1)c1nc2c(nnn2Cc2ccccc2Cl)c(=O)[nH]1 | -9.83% (inactive)
63 | O=Cc1cn(CC(=O)N2CCc3ccccc32)c2ccccc12 | 2.93% (inactive)
64 | N=C(N)N=Nc1c(O)[nH]c2ccc(Br)cc12 | 10.3% (inactive)
65 | CCOCCCNCc1cccc(OCc2ccc(F)cc2)c1 | -0.98% (inactive)
66 | COC(=O)c1ccc(OC(=O)CCN2c3ccccc3Sc3ccccc32)cc1 | -4.42% (inactive)
67 | COc1ccc(NC(=O)CSc2nnc(Cc3cccn3C)n2-c2ccc(OC)cc2)cc1 | 5.21% (inactive)
68 | CCCc1nc2ccccc2c(=O)n1/N=C/c1ccc(O)cc1 | -1.67% (inactive)
69 | Cc1ccc(NC(=O)CCNS(=O)(=O)c2ccc3c(c2)c(=O)n(C)c(=O)n3C)cc1C | 9.45% (inactive)

Row | Structure (SMILES) | inhibition
70 | Cn1c(=O)c2c(nc(NCc3ccccc3)n2CC(=O)NCc2ccccc2)n(C)c1=O | -6.75% (inactive)
71 | O=c1ccc2ccc(Oc3ccc([N+](=O)[O-])cc3[N+](=O)[O-])cc2o1 | 11.5% (inactive)
72 | CCS(=O)(=O)N1CCC(C(=O)NCc2ccc3c(c2)OCO3)CC1 | 21.3% (inactive)
73 | CCOC(=O)C1=NN(c2ccccc2)C2=NC(C)=C(C(=O)OC)C(c3ccc(C)cc3)N12 (configuration not stated) | 8.08% (inactive)
74 | CCn1c(SCC(=O)N2CCCC2)nnc1-c1ccc(S(=O)(=O)N2CCCCCC2)cc1 | 17.8% (inactive)
75 | N/C(=N\OC(=O)Cc1ccccc1[N+](=O)[O-])c1ccccn1 | -2.27% (inactive)
76 | O=C(Cn1cc(C(F)(F)F)ccc1=O)N/N=C/c1ccccc1O | 1.53% (inactive)
77 | COc1cnn(Cc2ccccc2)c(=O)c1SCc1ccccc1 | 2.35% (inactive)
78 | COc1cccc(NC(=O)C(Sc2nnc(-c3ccncc3)n2-c2ccc(Cl)cc2)c2ccccc2)c1 (configuration not stated) | -1.95% (inactive)
79 | O=C1/C(=C/Nc2cccc([N+](=O)[O-])c2)CCc2ccccc21 | 9.22% (inactive)
80 | CCCOC(=O)c1c(-c2ccc(C)cc2C)csc1NC(=O)C1C2CCC(O2)C1C(=O)O (configuration not stated) | -4.77% (inactive)
81 | O=C(NCc1ccc2c(c1)OCO2)C1CCCN(S(=O)(=O)c2cccc3cccnc23)C1 (configuration not stated) | 18.6% (inactive)
82 | Cc1cc(NS(=O)(=O)c2ccc(NC(=O)CSc3nc4sc(C(=O)O)c(C)c4c(=O)[nH]3)cc2)no1 | 16.3% (inactive)
83 | O=C(Nc1cccc(C(F)(F)F)c1)c1ccc2nc(-c3ccco3)c(-c3ccco3)nc2c1 | 23.9% (active)
84 | CCCn1c(C)cc(/C=C(\C#N)C(=O)OCC(=O)NC(=O)NCC)c1C | 8.1% (inactive)
85 | COc1ccc(Br)cc1/C=N/NC(=O)c1cc(Br)ccc1O | 9.13% (inactive)
86 | COc1cccc(/C=C(/C#N)c2ccc(Cl)cc2)c1OCc1cccc(C(=O)O)c1 | 13.3% (inactive)
87 | CCn1c2ccccc2c2nnc(SCC(=O)Nc3c(C)n(C)n(-c4ccccc4)c3=O)nc21 | 0.94% (inactive)
88 | Oc1ccc(-c2nc(=S)[nH][nH]2)cc1 | 44.3% (inactive)
89 | Cc1cc(N2CCCC2)c(C)cc1C=O | 17.1% (inactive)
90 | CC(C)CC(C(=O)NCc1ccccn1)N1C(=O)c2ccccc2C1=O (configuration not stated) | 13.1% (inactive)
91 | COc1ccc(N)cc1C#N | 2.91% (inactive)
92 | COC(=O)N/N=C\c1ccc(OC(=O)c2ccco2)cc1 | 5.66% (inactive)
